From PubChem BioAssay AID743279 (National Center for Advancing Translational Sciences (NCATS), 2014)
Screen size: about 360,000 compounds; about 17,000 (4.7%) were called active. Roughly 5% stayed inconclusive and do not appear here. The sample holds actives, similar compounds and a random draw of the others, so the mix is not that of the screen. Unmarked numbers belong to inactive results. Cut-off read from the data, not from the text of the source: active = activity change below about -50%; inconclusive = mostly about -30% to -49%; inactive = weaker than that.

Experiment: qHTS for Inhibitors of Inflammasome Signaling: IL-1-beta AlphaLISA Primary Screen
Details: THP-1 LPS/ATP IL-1B secretion, 16 h; at 57.5 µM, active compounds read low
Outline: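 THP-1 cells pretreated 1 hr with compounds (up to 57.5 uM final), then stimulated with LPS (250 ng/mL final) plus ATP (1.25 mM final); secreted IL-1B measured by AlphaLISA after 16 hr, decreased signal indicating inhibition.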
% is set by controls: 0 for no effect and ±100 for the full control effect.

Row | SMILES | activity change
1 | Nn1c(SCC(=O)Nc2nccs2)nnc1-c1ccco1 | -6.29%
2 | O=C(/C=C/c1ccc(F)cc1)NC(=S)NNC(=O)c1cccnc1 | 20.7%
3 | CC(=O)c1nn(-c2ccccc2)c(=Nc2ccccc2)cc1C | -11%
4 | Cn1c(Nc2ccc(F)cc2)nc2cc(-c3ccsc3)sc2c1=O | 19.8%
5 | CS(=O)(=O)N1CCN(c2ccc(C(=O)NC3C4CC5CC(C4)CC3C5)cc2[N+](=O)[O-])CC1 (stereo unspecified) | 5.99%
6 | CCN(C(=O)CSc1ncnc2c1cnn2-c1ccccc1)C1CCS(=O)(=O)C1 (stereo unspecified) | -60.6% (active)
7 | COc1ccc(-c2[nH]ncc2/C=N/NC(=O)c2cc(Br)ccc2O)c(OC)c1 | 86.3%
8 | O=C(Nc1ccccc1)Nc1ccccc1C(=O)NCc1ccco1 | -56.9% (active)
9 | Cc1ccc(S(=O)(=O)N2CCN(C(=O)c3cccs3)CC2)cc1 | 0%
10 | O=C(C1CCN(CC2CCCCC2)CC1)N1CCCC1 | -2.85%
11 | Cc1cccc(CN2CCN(C3CN(Cc4cn(Cc5cc(C)cc(C)c5)nn4)S(=O)(=O)C3)CC2)c1 (stereo unspecified) | -18.8%
12 | Nc1[nH]c(C(=O)c2ccccc2)c(-c2ccc(Br)cc2)c1C(=O)NC1CC1 | 12%
13 | COc1ccc2nc(N3C(=O)C(O)=C(C(=O)c4ccco4)C3c3ccco3)sc2c1 (stereo unspecified) | 23.2%
14 | CN(CC(=O)Nc1cccc(F)c1)C(=O)C1=COCCO1 | 2.81%
15 | CCn1c(=N)n(CC(=O)c2cccc(OC)c2)c2ccccc21 | -63% (active)
16 | Cc1ccc([C@@H]2CC(=O)[C@@H]3CN(S(=O)(=O)c4ccc(C)cc4)[C@H](c4ccccc4F)C[C@@H]3N2S(=O)(=O)c2ccc(Cl)cc2)cc1 | 0%
17 | Cc1ccc(S(=O)(=O)N2CCOCC2)cc1NC(=O)c1ccncc1 | 6.64%
18 | N#Cc1cccc(NC(=O)CN2CCCCCC2)c1 | -4.14%
19 | CC1=C(C(=O)N(C)C)CC(CC(=O)NCCN2CCOCC2)C(=O)N1Cc1ccccc1 (stereo unspecified) | 17.7%
20 | CCCC[C@@H]1CN=C(N)N1CCCC | 15.9%
21 | COc1ccc(CC2(CO)CCN(Cc3cnn(C)c3)CC2)cc1 | 12.5%
22 | O=C(Nc1ccc(C2CC2(Cl)Cl)cc1)c1cccc([N+](=O)[O-])c1 (stereo unspecified) | -90.4% (active)

Row | SMILES | activity change
23 | CCOc1ccc(S(=O)(=O)Nc2nccs2)cc1 | -1.81%
24 | CCCOc1ccc(-c2c(C(=O)N/N=C/c3ccco3)nnn2-c2nonc2N)cc1 | 92.5%
25 | CCOC(=O)N1CCN(C(=O)CSc2nc(=O)n3cccc(C)c3n2)CC1 | -6.68%
26 | O=C1CSC(=S)N1c1ccc(Cl)c(Cl)c1 | 7.49%
27 | COc1cc(C(=O)N(C)Cc2cccc(OC)c2OC)ccc1OCC(=O)Nc1cccc(C(F)(F)F)c1 | -57.3% (active)
28 | CCCNC(=O)C1(C)CCCN(Cc2c(C)nn(-c3ccccc3)c2C)C1 (stereo unspecified) | 0%
29 | CC(C)(C)OC(=O)N1CCN(C(=O)c2[nH]c(C(F)(F)F)nc2-c2ccccc2)CC1 | 13.4%
30 | COc1ccc(C(=O)/C=C/Nc2ccccn2)cc1 | -1.59%
31 | Cc1ccc(NC(=S)NC(=O)c2ccc(-c3ccccc3)cc2)c(C)c1 | -50.2% (active)
32 | CC(=O)CC[C@@H](C)O[C@@H]1OC(C)[C@H](O)CC1O (stereo partly specified) | 29.3%
33 | Cc1ccc(S(=O)(=O)n2oc(=O)c(C3CCCCC3)c2N)cc1 | -0.476%
34 | O=C(CCC(=O)OCc1ccc(Cl)cc1)Nc1ccccc1 | 15%
35 | O=C1OCCC1=COCCCCOC=C1CCOC1=O | 2.81%
36 | O=C(NCCc1ccc(Cl)cc1)c1cccc(N2CCCC2=O)c1 | -5.88%
37 | O=S1(=O)CSCS(=O)(=O)C1 | -18.2%
38 | Cc1ccc2cccc(OCCCOc3ccccc3CO)c2n1 | -5.38%
39 | O=C(NC(=S)NC1CCCCC1)c1ccc(Cl)cc1 | -21%
40 | O=C(Nc1cccc(F)c1)NC1CCCc2ccccc21 (stereo unspecified) | -9.52%
41 | C=CCSc1nsc(NC(=O)Nc2cccc(C(C)=O)c2)n1 | -100% (active)
42 | OCCc1ccc(NCCc2ccco2)cc1 | -19.5%
43 | O=[N+]([O-])c1ccc(CN2CC(N3CC=CC3)CS2(=O)=O)cc1 (stereo unspecified) | -24.5%
44 | O=C(COC(=O)c1cncc(Br)c1)Nc1ccc(S(=O)(=O)N2CCOCC2)cc1 | -5.39%

Row | SMILES | activity change
45 | NC(=O)c1ccc(NC(=O)COC(=O)c2ccc([N+](=O)[O-])cc2)cc1 | 3.51%
46 | COC(=O)CNS(=O)(=O)c1ccc(Cc2ccc(S(=O)(=O)NCC(=O)OC)cc2)cc1 | -100% (active)
47 | CS(=O)(=O)/C(C#N)=C/c1cccn1S(=O)(=O)c1ccc([N+](=O)[O-])cc1 | -25.1%
48 | OCCN1CCN(CCO)C1=S | 15.9%
49 | CN(C)CCCN(C(=O)c1ccc(S(=O)(=O)N2CCCCCC2)cc1)c1nc2ccc(Br)cc2s1 | -101% (active)
50 | O=C(CSc1c2c(nc3ccc(Cl)cc13)CCCC2)NCc1ccco1 | -92.7% (active)
51 | CC(=O)NC(Cc1c[nH]c2ccccc12)C(=O)O (stereo unspecified) | 35%
52 | COc1ccc(N2c3ccccc3CN(Cc3ccccc3)[C@@H](C)[C@H]2Cc2ccc(-c3ccccc3)cc2)cc1 | 43%
53 | Cc1nc2sc(C(=O)c3ccccc3)c(N)c2c2c1CCCC2 | -96% (active)
54 | Cc1cccc(C(=O)OCC(=O)Nc2sccc2C(N)=O)c1C | -7.19%
55 | CCN(CC)C(=O)C1CCCN(Cc2cccc(Cl)c2)C1 (stereo unspecified) | -7.01%
56 | O=C(NC(Nc1nc2ccc([N+](=O)[O-])cc2s1)(C(F)(F)F)C(F)(F)F)c1ccccc1 | -105% (active)
57 | CCc1ccccc1NC1c2ccccc2C(=O)N1c1cccnc1 (stereo unspecified) | 0%
58 | COc1cccc(-c2sc3ccc(OC)cc3c2-c2ccc(OCCN3CCCCC3)cc2)c1 | -3.91%
59 | COc1cc(OC)c(C(=O)NC2CC(C)(C)NC(C)(C)C2)cc1OC | 0%
60 | Cc1nnc(SC(C)C(=O)c2c[nH]c3ccccc23)n1C1CC1 (stereo unspecified) | 0%
61 | O=C(COc1ccccc1Cl)Nn1cnnc1 | 26.3%
62 | CCn1ccnc1CNC(=O)CC1C(=O)NCCN1Cc1ccc(F)cc1Cl (stereo unspecified) | -0.584%
63 | CCCn1nnnc1NC(=O)COc1ccc(Cl)cc1C | -5.09%
64 | Cc1cc(C(=O)CCl)c(C)n1CC1COc2ccccc2O1 (stereo unspecified) | -68.9% (active)
65 | CC(OC(=O)CCC(=O)c1ccccc1)C(=O)Nc1ccc(F)cc1 (stereo unspecified) | 9.85%
66 | O=C(Nc1ccc(OC(F)(F)F)cc1)c1ccc2c(c1)no[n+]2[O-] | -96.1% (active)

Row | SMILES | activity change
67 | O=C(c1ccc(N2CCOCC2)c([N+](=O)[O-])c1)N1CCN(S(=O)(=O)c2cccs2)CC1 | -0.922%
68 | CSc1ncc(Cl)c(C(=O)Nc2cc(C)ccc2C)n1 | 25.6%
69 | CCOC(=O)C(C)n1cnc2scc(-c3ccc(C)c(C)c3)c2c1=O (stereo unspecified) | -7.25%
70 | COc1ccc(/C=C/C2=CC(C)(C)NC(=S)N2)c(OC)c1 | -87.3% (active)
71 | CC1CCCCN1CCCNC(=O)Cn1ncc2c([nH]c3ccccc32)c1=O (stereo unspecified) | 14.3%
72 | O=C(NNC(=O)C1CCCC1)c1ccc(F)cc1 | -5.32%
73 | CCN(CC)CCNC(=O)c1sc2ncn(CC(=O)Nc3ccc(C)c(Cl)c3)c(=O)c2c1C | -75.6% (active)
74 | O=C(COC(=O)c1ccncc1)Nc1ccc2c(c1)OCO2 | 7.7%
75 | Cc1ccc(S(=O)(=O)Nc2ccccc2CNc2c(C)n(C)n(-c3ccccc3)c2=O)cc1 | -4.94%
76 | COc1ccc2c(CC(=O)OCC(=O)NC(N)=O)coc2c1 | 0%
77 | Cc1noc(C)c1S(=O)(=O)N(C)C[C@H]1OCCCC[C@@H](C)Oc2ccc(NC(=O)CCCN(C)C)cc2C(=O)N([C@H](C)CO)C[C@@H]1C | 19.6%
78 | CCOC(=O)[C@]12CCCC=C1N(CCC1=CCCCC1)C(=O)[C@H](CC(=O)N1CCN(C(=O)c3ccco3)CC1)C2 | -5.52%
79 | O=C(NCc1ccc(F)cc1)c1cc(C2CCCCN2C(=O)c2ccccn2)on1 (stereo unspecified) | 42.4%
80 | Cc1ccc(C(=O)N2CCCC(c3ccccc3)=N2)cc1 | -5.32%
81 | O=S1(=O)CC(N2CCSCC2)CN1Cc1cn(Cc2cccc(Cl)c2)nn1 (stereo unspecified) | -25.6%
82 | COc1cccc(NC(=O)CN(C)C(=O)CSCc2nc3scc(-c4cccs4)c3c(=O)[nH]2)c1 | -57.4% (active)
83 | CCc1cccc(CC)c1N1C(=O)CC(Sc2ccccc2N)C1=O (stereo unspecified) | 17.8%
84 | Cc1cccc(N2CCN(C(=O)COCc3cc(-c4ccc5c(c4)OCO5)on3)CC2)c1C | -0.251%
85 | CCN(CC)S(=O)(=O)c1ccc(NC(=O)c2cnc(C)cn2)cc1 | 57%
86 | CN(C)C(=O)c1nc2ccc(Cl)cn2c1CNCc1cccc(OC(F)(F)F)c1 | 32.2%
